Test results: PubChem BioAssay (EPA / NIEHS)
Activity calls are given as the source filed them. How the source made its calls: active means hit-call score of the fitted dose curve at least 0.9, where 1 is the maximum; inactive means score below 0.9.

Experiment: ATG_ERE_CIS: Attagene CIS-FACTORIAL HepG2 Assay for Estrogen Response Element (ERE) (AID 2282940)
Conditions: HepG2 ERE cis-reporter, Attagene RNA transcript; actives raise or lower the signal
Experimental: ATG_CIS is a cell-based, multiplexed-readout assay that uses HepG2, a human liver cell line, with measurements taken at 24 hours after chemical dosing in a 24-well plate.ATG_ERE_CIS is one of 52 assay component(s) measured or calculated from the ATG_CIS assay. It is designed to make measurements of mRNA induction, a form of inducible reporter, as detected with fluorescence intensity signals by Reverse transcription polymerase chain reaction (RT-PCR) and Capillary electrophoresis technology.Data from the assay component ATG_ERE_CIS was analyzed into 1 assay endpoint. This assay endpoint, ATG_ERE_CIS, was analyzed with bidirectional fitting relative to DMSO as the negative control and baseline of activity. Using a type of inducible reporter, measures of mRNA for gain or loss-of-signal activity can be used to understand the reporter gene at the transcription factor-level as they relate to the gene ESR1. Furthermore, this assay endpoint can be referred to as a primary readout, because this assay has produced multiple assay endpoints where this one serves a reporter gene function. To generalize the intended target to other relatable targets, this assay endpoint is annotated to the nuclear receptor intended target family, where the subfamily is steroidal.
Human liver HepG2 cells are transiently transfected with multiple reporter transcription units (MRTUs) in 6-well plates using FuGene 6 reagent (Roche; 3 ml FuGene/1 mg DNA). The MRTU constructs are regulated by a cis-regulating element (promoter). […] A major difference between the CIS and TRANS system is that in CIS activities of endogenous TFs are measured, whereas the TRANS assay evaluates changes in activities of exogenous, chimeric NR-Gal4 proteins. […] At the end of 24 hour incubation, total RNA was isolated using TriZol reagent (Invitrogen). The isolated RNA is then reverse-transcribed using oligo(dT) primer and Mo-MLV reverse transcriptase (Invitrogen) with DNAse I (Ambion) treatment for 30 min. The one-tenth of the produced cDNA was amplified by PCR using Taq DNA polymerase (Invitrogen) and two reporter sequence-specific primers. The PCR products were fluorescently labeled by primer extension with 6-arboxyfluorescein (6-FAM) 5'-labeled reporter sequence-specific primer (2 min at 95 C, 20 s at 68 C and 10 min at 72 C) and these products were digested with 5U of HpaI (New England Biolabs) for 2h at 37 C. The fragments were purified using Qiaquick PCR columns (Qiagen), analyzed on an ABI 3130xL genetic analyzer (Applied Biosystems) with peak positions identified by using a set of X-rhodamine (ROX)-labeled MapMarker1000 molecular weight standards (BioVentures). The raw capillary electrophoresis data was processed using Attagraph software (Attagene).
With `Cc1cc(O)c(C(C)(C)C)cc1C(C)(C)C` the outcome was “inactive”.
With `O=C(O)C(F)(F)C(F)(F)C(F)(F)OC(F)(C(F)(F)F)C(F)(F)F` the outcome was “inactive”.
In the case of `OCC(F)(F)C(F)(F)C(F)(F)CO`, the outcome is reported as “inactive”.
For `CNS(=O)(=O)C(F)(F)C(F)(F)C(F)(F)C(F)(F)C(F)(F)C(F)(F)C(F)(F)C(F)(F)F`, the outcome was “inactive”.
For `OCC(O)CC(F)(F)C(F)(F)C(F)(F)C(F)(F)F` (stereo not given), the outcome was “inactive”.
In the case of `Nc1c(Br)cc([N+](=O)[O-])cc1Br`, the outcome is reported as “inactive”.
With `CC(C)Nc1ccc(NC(C)C)c2c1C(=O)c1ccccc1C2=O` the outcome was “inactive”.
In the case of `CC1=CC2C3C=CC(C3)C2C1C` (stereo not given), the outcome is reported as “inactive”.
In the case of `NCC(F)(F)C(F)(F)C(F)(F)C(F)(F)C(F)(F)C(F)(F)F`, the outcome is reported as “inactive”.
For `O=C(Cl)c1ccc(Cl)cc1Cl`, the outcome was “inactive”.
In the case of `O=C(O)C(F)(F)C(F)(F)C(F)(F)C(=O)O`, the outcome is reported as “inactive”.
With `O=C(O)CCC(F)(F)C(F)(F)C(F)(F)C(F)(F)C(F)(F)C(F)(F)C(F)(F)F` the outcome was “inactive”.
For `CCc1ccc(C)nc1`, the outcome was “inactive”.
For `O=C(O)C(F)(F)OC(F)(F)C(F)(F)OC(F)(F)C(F)(F)OC(F)(F)F`, the outcome was “inactive”.
With `Cc1ccc(O)cn1` the outcome was “inactive”.
For `O=C(F)C1(F)C(F)(F)C(F)(F)C(F)(F)C(F)(F)C1(F)F`, the outcome was “inactive”.
For `CCC(Cc1c(I)cc(I)c(N)c1I)C(=O)O` (stereo not given), the AC50 was 4.54 µM (active).
With `CN(C(=O)C(F)(F)C(F)(F)C(F)(F)F)[Si](C)(C)C` the outcome was “inactive”.
With `CC(C)(C)c1cc(CCC(=O)NCCCCCCNC(=O)CCc2cc(C(C)(C)C)c(O)c(C(C)(C)C)c2)cc(C(C)(C)C)c1O` the outcome was “inactive”.
In the case of `O=C(Cl)C(F)(F)C(F)(F)C(F)(F)C(F)(F)C(F)(F)C(F)(F)C(F)(F)F`, the AC50 is reported as 47.5 µM (active).
With `O=S(=O)(O)CCC(F)(F)C(F)(F)C(F)(F)C(F)(F)C(F)(F)C(F)(F)C(F)(F)C(F)(F)F` the outcome was “inactive”.
In the case of `O=C1C=CC(=O)N1c1ccccc1`, the outcome is reported as “inactive”.
For `C=C(C)C(=O)OCC(F)(F)C(F)(F)C(F)(F)C(F)F`, the outcome was “inactive”.
With `O=C1OC(=O)c2ccc3c4c(ccc1c24)C(=O)OC3=O` the outcome was “inactive”.
In the case of `Cc1ccc([N+](=O)[O-])c(C)c1`, the outcome is reported as “inactive”.
For `CCN=c1cc2oc3cc(NCC)c(C)cc3c(-c3ccccc3C(=O)OCC)c-2cc1C`, the outcome was “inactive”.
For `CCCCCCCCCCCC(=O)Cl`, the outcome was “inactive”.
With `O=S(=O)(O)c1ccc(Cl)cc1` the outcome was “inactive”.
With `O=C1c2c(O)ccc(Nc3ccc(CCO)cc3)c2C(=O)c2c([N+](=O)[O-])ccc(O)c21` the outcome was “inactive”.
For `C=C(C)CCCC`, the outcome was “inactive”.
For `NCC(F)(F)C(F)(F)C(F)(F)C(F)(F)C(F)(F)C(F)(F)C(F)(F)C(F)(F)F`, the outcome was “inactive”.
In the case of `FC(F)(F)C(F)(F)C(F)(F)C(F)(F)C(F)(F)C(F)(F)C(F)(F)CCI`, the outcome is reported as “inactive”.
With `CCCCCCCCCCCCC[N+](C)(C)Cc1ccccc1` the outcome was “inactive”.
With `OCC1CCCO1` (stereo not given) the outcome was “inactive”.
With `O=c1cccc[nH]1` the outcome was “inactive”.
For `N#CCCOCCC#N`, the outcome was “inactive”.
For `CCN(CC)c1ccc(C=O)cc1`, the outcome was “inactive”.
For `OCCCCl`, the outcome was “inactive”.
For `O=S(=O)(Cl)C(F)(F)C(F)(F)C(F)(F)C(F)(F)C(F)(F)C(F)(F)C(F)(F)C(F)(F)F`, the AC50 was 29.4 µM (active).
For `C[C@]12CC[C@H]3C(=CCc4cc(O)ccc43)[C@@H]1CCC2=O`, the AC50 was 0.0626 µM (active).
